Our source for the growth values is PubChem BioAssay (NCI).

The panel holds about 83,000 compounds, 20% with a hit somewhere; the sample as a whole holds those more often.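 For each line, cells grew in 96-well plates with the test compound present at a single concentration for 48 hours.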 Unmarked numbers belong to inactive results. Calls of active or inactive are those of the source. Rule for the calls: active = growth percent below 10; inactive = the rest.

The test deals with HL-60(TB) leukemia. Nature of the test: NCI-60 one-dose screen, 48 h (100 = growth as untreated, 0 = no growth, -100 = all killed). The settings on record: 10 µM unless noted.
On to `Cc1cc2c3c(cccc3c1)C(=O)c1ccccc1-2`, for which the growth was 101%.

Consider `COc1ccc(-c2nc3sc(C4CC4)nn3c2/C=C2/C(=O)Nc3ccc(OC)cc32)cc1`, for which the growth was 97%.

Turning to `CCN(CC)Cc1cc(Nc2c3ccc(Cl)cc3nc3c(C)cccc23)ccc1O`, the growth is -19.7% (active).

`OCCCc1n(Cc2ccc3ccccc3c2)c2ccccc2[n+]1Cc1ccc2ccccc2c1`: the growth is -43.5% (active).

Turning to `O=C1/C=C/[C@@H](O)[C@@H]2C[C@@H](O)C[C@H]2/C=C/CCC[C@H](CO)O1`, the growth is -25.4% (active).

Regarding `Fc1cc(-c2nnc3sc(-c4ccc(Cl)cc4Cl)nn23)c(Cl)cc1Cl`, the growth was 161%.

Turning to `COc1ccccc1/C=N\NC(=S)Nc1ccc(F)cc1`, the growth is 94.5%.

Take `O=S(=O)(OCCOS(=O)(=O)c1ccccc1)c1ccccc1`: the growth is 92.5%.

For `COc1ccc(C(=O)COc2cccc(/C=C3\Oc4ccc5ccccc5c4C3=O)c2)cc1`, the growth was 90.7%.

Turning to `CCOC(=O)NNc1[nH]c(-c2ccc(OC)cc2)cc1C#N`, the growth is -42.4% (active).

On to `C#CCOc1nc(C)cc(C)c1C#N`, for which the growth was 89.5%.

Turning to `Nc1nc(-c2ccc(F)cc2)cc(-c2cnn(-c3ccccc3)n2)n1`, the growth is 101%.

In the case of `CNC(=O)c1cc(COc2nnc(Nc3ccc(Cl)cc3)c3ccoc23)ccn1`, the growth is 120%.

As to `N#CCCCCCn1c2ccccc2c2c3c(c4c5ccccc5[nH]c4c21)C(=O)N(O)C3=O`, the growth is -46% (active).

`COc1c(-c2c3sc(=O)[nH]c3nc3c2c(=O)[nH]n3C(C)C)cc2c(c1OC)OCO2`: the growth was 93.8%.
